Reference: PubChem BioAssay AID1304 (The Scripps Research Institute Molecular Screening Center, 2008)
About 800 (0.36%) of roughly 220,000 compounds were called active. Rule as the data show it: active = activation above about 33% (passing the limit was not always enough); inactive = the rest. The list comes from a sample in which actives are over-represented; it also holds similar structures and randomly drawn compounds.

target: Neuropeptide Y receptor type 1 (Homo sapiens) (UniProt P25929); assay: activation enhancers of human NPY-Y1 – cell-based, primary screen (AID 1304); settings: NPY-Y1 expressing cells, potentiator/agonist activation; at 3.6 µM; active compounds read high;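 also: cells stimulated with NPY at EC10 then isoproterenol at EC100; 0% = low agonist plus stimulus and 100% = saturating agonist plus stimulus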
Sequence (P25929 whole entry, looked up): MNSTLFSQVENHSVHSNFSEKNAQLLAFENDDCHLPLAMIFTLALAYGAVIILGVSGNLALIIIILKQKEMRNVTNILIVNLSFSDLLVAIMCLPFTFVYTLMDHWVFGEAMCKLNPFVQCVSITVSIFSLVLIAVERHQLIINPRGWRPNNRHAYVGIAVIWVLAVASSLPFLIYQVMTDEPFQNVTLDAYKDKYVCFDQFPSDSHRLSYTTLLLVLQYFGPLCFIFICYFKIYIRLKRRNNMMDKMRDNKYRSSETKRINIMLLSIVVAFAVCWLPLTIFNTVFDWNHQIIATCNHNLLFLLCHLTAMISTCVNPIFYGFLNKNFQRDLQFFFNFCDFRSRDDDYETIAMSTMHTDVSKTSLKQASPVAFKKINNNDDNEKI

activation, inactive:
O=C(NCc1ccccc1)C1=C[C@@H](c2ccc(C(F)(F)F)cc2)C[C@@H](OCc2ccc(CO)cc2)O1 -2.07%, O=C1CC(c2cccc(Cl)c2)CC(O)=C1C=Nc1ccccc1 (stereo not drawn) -11.9%, CC(=O)c1ccc(NC(=O)Nc2ccc([N+](=O)[O-])cc2C)cc1 -8.87%, CCOc1ncccc1C(=O)N(C)CC(=O)Nc1ccc(F)cc1 -13.4%, Cc1cc(C)nc(NC(=O)Nc2ccccc2C(F)(F)F)n1 -11.5%, C=CCNC(=O)/C=C/c1ccc(C(C)C)cc1 9.4%, CC(C)(O)C#Cc1ccc(C(=O)N2CCC(C(N)=O)(N3CCCCC3)CC2)cc1 4.73%, COC(=O)C1=C(C(=O)OC)C2(OC1c1ccc(Br)cc1)C(=O)c1ccccc1C2=O (stereo not drawn) 2.63%, OC(COCc1ccco1)CN1CCN(c2ccccc2)CC1 (stereo not drawn) 9.46%, CC(NS(=O)(=O)c1ccccc1)c1n[nH]c(=S)n1-c1ccccc1 (stereo not drawn) 30%, CCN(CC)CCNC(=O)C1c2ccccc2C(=O)N(C)C1c1cn(C)c2ccccc12 (stereo not drawn) 10.4%, O=C(/C=C/c1ccc(OCc2c(F)cccc2Cl)cc1)N1CCOCC1 -15.1%, OCC1(CCc2ccccc2)CCN(Cc2ccc3nsnc3c2)CC1 -0.79%, CC(C)(C)N(Cc1ccccc1)C(=O)COC(=O)CCc1c[nH]c2ccccc12 -4.21%, S=c1[nH]nc(-c2cc(-c3ccccc3)n[nH]2)n1/N=C/c1c2ccccc2cc2ccccc12 6.62%, CCCCC(=O)Nc1cc(C)c2c(=O)oc3ccccc3c2n1 4.38%, COCCNC(=O)/C(C#N)=C/c1nc(N(C)C)n(-c2ccc(F)cc2)c1Cl 0.95%, CCCc1nc2oc3c(=O)[nH]cnc3c2c2c1COC(C)(C)C2 8.17%, CC1=NNC(=O)C1CCC(=O)N/N=C\c1cccc(Cl)c1 (stereo not drawn) 4.52%, CC1=C/C(=N\S(=O)(=O)c2ccccc2)C(C(C)C)=CC1=O 2.13%, O=[N+]([O-])c1ccc(N2CCN(CC(O)COc3ccccc3)CC2)cc1 (stereo not drawn) 20.4%, COc1ccccc1C(c1nnnn1CC1CCCO1)N1CCN(c2ccccc2)CC1 (stereo not drawn) 12.6%, COc1ccc(C(=O)C2CCCN(Cc3ccc4nonc4c3)C2)c(C)c1 (stereo not drawn) -11.8%, C/C(=N\NC(=O)c1ccc(CSc2nc(C)cc(C)n2)cc1)C1CCCCC1 1.93%, CCOc1ccc(C(=O)NC(=S)Nc2ccc(NC(=O)C(C)C)cc2)cc1[N+](=O)[O-] -12.8%, Cc1nccn1CCC1CCCCN1C(=O)CCc1nnc(-c2ccsc2)o1 (stereo not drawn) 5.94%, Cc1cc(C)cc(OCC(=O)NCc2cc(C)nc3ccccc23)c1 0.39%, Nc1c(-c2cccc(Cl)c2)cnn1-c1cccc([N+](=O)[O-])c1 43.2%, O=c1oc(-c2ccco2)nc2sc3c(c12)CCCCC3 9.25%, Cc1cc(-c2nnc(CCC(=O)NC(c3ccccc3)c3ccccc3)o2)no1 -1.1%, Cc1ccc(C)c(Cn2cnc3c(oc4ccccc43)c2=O)c1 -12.5%, Cc1coc2cc3oc(=O)c(CCC(=O)O)c(C)c3cc12 -7.91%, Cc1ccccc1Nc1c(-c2ccccc2)nc2ncccn12 46.3%, CCOc1ccc(NC(=O)CCC(=O)N/N=C/c2ccc([N+](=O)[O-])s2)cc1 19.1%, CCOc1ccc2c(=O)c(-c3ccc4c(c3)OCCCO4)c(C)oc2c1 2.42%, CCc1nnc(NC(=O)CCN(c2ccc(C)cc2)S(=O)(=O)c2ccccc2)s1 1.52%, COc1cccc2cc(S(=O)(=O)c3ccc(C)cc3)/c(=N/NS(=O)(=O)c3ccc(C)cc3)oc12 2.71%, CCNS(=O)(=O)c1ccc(NC(=O)Nc2cccc(OC)c2)cc1 13.3%, CN(C)CCCN(C(=O)COc1ccccc1)c1nc2c(Cl)cccc2s1 -13.9%, Cc1ccccc1OCC(O)CN1CCN(c2ccccn2)CC1 (stereo not drawn) 29.6%, O=C(c1cc(COc2c(F)cccc2F)on1)N1CCSCC1 3.08%, CCOC(=O)/C(N=Nc1cc(C(=O)O)cc(C(=O)O)c1)=C(\O)CCl -8%, Cc1ccccc1NC(=O)NNC(=O)OC(C)(C)C -4.21%, O=C(O)/C=C/C(=O)Nc1ccc(F)cc1F -9.35%, CCOC(=O)c1cccc(NC(=O)CN(c2ccc(C)cc2)S(=O)(=O)c2c(C)noc2C)c1 18.8%, CC(=O)NCC(O)c1ccc([N+](=O)[O-])cc1 (stereo not drawn) -3.81%, Cc1cccc(C)c1OCC(O)CN1CCCCC1 (stereo not drawn) 1.8%, Cc1ccc(OCC(=O)c2cc(C)n(Cc3ccco3)c2C)c([N+](=O)[O-])n1 1.91%, O=C(CN1C(=O)CC(c2ccccc2)S(=O)(=O)c2ccccc21)NC1CCCC1 (stereo not drawn) -1.33%, Cc1cnc(C(=O)OCC(=O)N2CCc3ccccc32)cn1 -19.3%, Cc1ccc(NC(=O)Nc2cccc(C(F)(F)F)c2)nc1 1.1%, O=S(=O)(c1ccc(F)cc1)N1CC=C(c2ccccc2)CC1 -6.53%, Cc1cc(Cl)ccc1NC(=S)NCCCN1CCCC1=O 3.39%, CN(c1ccccc1)S(=O)(=O)c1cccc(NC(=O)Cc2c(F)cccc2Cl)c1 -12%, CCOC(=O)c1[nH]ncc1CN1CCCC(C(=O)c2ccc(OC)cc2C)C1 (stereo not drawn) -0.54%, CC(C)(C)NC(=O)COc1ccc(CNc2ccc3[nH]c(=O)[nH]c3c2)cc1 2.35%, Cc1ccc(C(=O)N2CCN(C(=O)N3CCOCC3)CC2)cc1 -5.88%, C#CCOCCOCCOCCNc1nc(N2CCN(C(=O)C(Cc3ccc(O)cc3)n3cc(C(N)CC(C)C)nn3)CC2)nc(N2CCN(C(=O)C(Cc3ccc(O)cc3)n3cc(C(N)C(C)CC)nn3)CC2)n1 (stereo not drawn) 11.7%, O=C(Nc1cccc(S(=O)(=O)N2CCCCC2)c1)c1ccc2c(c1)OCO2 -8.28%, CC(=O)N(CCCN(C)C)c1nc2ccc(C)cc2s1 -7.71%, S=C(NCc1ccc2c(c1)OCO2)NCc1ccco1 -4.25%, O=C1c2cccc3cccc(c23)N1CN1CCN(c2ccccn2)CC1 11.2%, Cc1ccc(C)c(NC(=O)CSc2nc3c(oc4ccccc43)c(=O)n2-c2ccccc2)c1 -11.9%, CCCOCC(O)CC(CC)C(=O)NNC(=S)Nc1ccccc1 (stereo not drawn) -8.03%, CC(=O)Nc1ccc(OC(=O)COc2ccc(Br)cc2)cc1 -18.4%, CC1CCN(C2=NC(=O)/C(=C/c3cn[nH]c3-c3ccccc3)S2)CC1 1.73%, COC(=O)c1sccc1NC(=S)Nc1ccc(C)cc1 -0.64%, CC(C)(C)C(=O)NNC(=O)c1ccc(Oc2cc(Cl)cc(Cl)c2)o1 -7.64%, O=C(CCn1ccc([N+](=O)[O-])n1)Nc1nccs1 7.17%, COC(=O)c1ccc(COC(=O)c2cnccn2)cc1 -11.9%, CN(C)NC(=O)C(NC(=O)c1ccc(N)cc1)C12CC3CC(CC(C3)C1)C2 (stereo not drawn) 5.39%, Nc1nc(SCc2ccc([N+](=O)[O-])cc2)c2ncn(C3OC(CO)C(O)C3O)c2n1 (stereo not drawn) -25.4%, O=C(Nc1nnc(Cc2ccc(Cl)cc2)s1)c1ccncc1 -10.8%, CCOc1ccc(C2NC(=S)NC3=C2CCc2ccccc23)cc1 (stereo not drawn) 10.5%, COC(=O)c1cc(S(=O)(=O)N2CCC(C(N)=O)CC2)oc1C -1.47%, CC(=O)N1CC[n+]2c(-c3ccc([N+](=O)[O-])cc3)csc21 13.5%, O=C(NC1CCN(Cc2ccccc2)CC1)c1ccc(Oc2cc(Cl)cc(Cl)c2)o1 2.83%, CCOC(=O)CCCNC(=O)COC(=O)/C=C/c1ccc2c(c1)OCO2 -7.21%

activation, active:
O=C1/C(=C/c2coc3ccc(O)cc3c2=O)SC(=S)N1c1ccccc1 47%, COCCn1nnnc1C(c1ccccc1Cl)N1CCN(c2ccccc2OC)CC1 (stereo not drawn) 89.3%, OC(COCC1COc2ccccc2O1)CN1CCN(c2ccc(F)cc2)CC1 (stereo not drawn) 74.5%, COc1ccc(C(=O)C2CCCN(Cc3cccn3-c3ccccn3)C2)c(C)c1 (stereo not drawn) 79.6%, COc1cccc2sc(N(CCCN(C)C)C(=O)C(c3ccccc3)c3ccccc3)nc12 103%, CCn1c2ccccc2c2cc(NC(=O)Nc3ccc([N+](=O)[O-])cc3C)ccc21 45.6%, COC(=O)c1sc(-c2ccc(C(C)(C)C)cc2)cc1NC(=O)/C=C/C(=O)O 51.4%, CN(C)Cc1c(O)ccc2occ(C(O)c3ccccc3)c12 (stereo not drawn) 105%, C#CCOCCOCCOCCNc1nc(N2CCN(C(=O)[C@H](CCCCN)n3cc([C@@H](N)C(C)CC)nn3)CC2)nc(N2CCN(C(=O)[C@H](Cc3ccc(O)cc3)n3cc([C@@H](N)C(C)CC)nn3)CC2)n1 (stereo partly drawn) 111%, Cc1cccc(OCC(O)CN2CCN(CCN3C(=O)c4cccc5cccc(c45)C3=O)CC2)c1C (stereo not drawn) 38.1%, Cc1coc2c(O)cc3c(c12)OC1(N2CCCCC2)C(=O)NCCCC31 (stereo not drawn) 90.8%, CC(CCc1ccccc1)NCC(O)c1cccc([N+](=O)[O-])c1 (stereo not drawn) 107%, O=[N+]([O-])c1cc(Cl)cc(/C=N/NC(=S)Nc2cc(S(=O)(=O)N3CCOCC3)ccc2Cl)c1O 77.5%, CCNS(=O)(=O)c1ccc(NC(=O)Nc2cccc(C(F)(F)F)c2)cc1 47.1%, CN1C(=O)c2ccccc2C(C(=O)NCCCN2CCCC2)C1c1c[nH]c2ccccc12 (stereo not drawn) 51.1%
